Screens: PubChem BioAssay, National Center for Advancing Translational Sciences (NCATS)
Only some compounds are listed: those with a hit (about 21% of all), similar ones and a draw of the others.
Shiga inhibitor – Shiga toxin inhibition; AID 2315; Vero cells, Shiga toxin protein synthesis inhibition reporter; inhibition, % at 38.7 µM; hit rate 9.2% among 290,000; in the data active = inhibition mostly above about 28%, no sharp cut-off; inactive = mostly below about 43%
Pf growth 48h – inhibits P. falciparum growth in the first generation, 48 h; hit rate 5.9% among 310,000; Potency, µM (highest dose often 28.7 µM), actives largely listed as inhibitors; AID 504832; P. falciparum luciferase growth in erythrocytes, 48 h
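Here the parasites carry a stable luciferase gene and grow inside erythrocytes in Albumax-based RPMI medium with compound for one erythrocytic cycle. Activity is scored as loss of luminescent signal.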
Cycloheximide cs – affects cycloheximide protein synthesis inhibition readout, counter-screen | cell reporter, cycloheximide protein synthesis inhibition counterscreen | hit rate 12% among 300,000 | max response, %; in the data active = max response mostly above about 13%, no sharp cut-off; inactive = mostly below about 14%; note: read at 38.3 µM for the half of the compounds with a filed dose
NS1 function inh – influenza NS1 inhibition; Potency, µM (series often up to 46.1 µM); hit rate 0.4% among 270,000; calls by dose curve; note: actives are rising curves; nearly all actives have a fitted effect of over 50% in size
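In this qHTS, NS1 from influenza A is expressed in budding yeast, where it slows growth. Cells are switched from glucose to 2% galactose medium (pH 6.0, -URA), treated with compound, and growth recovery is read at OD600.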
SARS PLpro yeast – blocks SARS-CoV papain-like protease in a yeast assay. AID 485353. S. cerevisiae expressing SARS-CoV PLpro, growth rescue. hit rate 0.19% among 330,000. Potency, µM (series often up to 32.9 µM), usual class: activators; calls by dose curve; note: nearly all actives have a fitted effect of over 55% in size
Pf growth 96h – inhibits malaria parasite growth, 96 h; AID 504834; Potency, µM (doses to about 28.7 µM), most hits filed as inhibitors; P. falciparum luciferase reporter growth, 96 h; hit rate 6.9% among 320,000
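Infected RBCs, 2% Hct / 0.05% parasitemia final; luciferase-reporter P. falciparum; cpd 96 h, 37 C, 5% CO2; luciferase detection reagent; luminescence.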
Hits are given with their value; [ ] = another dose, or the depositor's remark. Unless noted, calls come from the whole dose curve; as a rule, active = well fitted inhibition curve with a large enough effect; inconclusive = small, poorly fitted or top-dose-only effect, or another doubt; inactive = no such curve, though single readings can be large or run the other way.

CC[C@]12c3[nH]c4ccc(Cl)cc4c3CCN1C(=O)[C@@H](CC(=O)NCCCn1ccnc1)C[C@@H]2C(=O)N1CCN(C(=O)C2CC2)CC1 was read as SARS PLpro yeast inactive.
Screening COc1ccc(C2=NNC(c3cc(Cl)cc4c3OCOC4)C2)c(O)c1 (stereo not drawn) returned Shiga inhibitor inactive, Pf growth 48h 8.28µM, Cycloheximide cs 17.1, NS1 function inh inactive, SARS PLpro yeast inactive and Pf growth 96h inactive.
`O=C(O)CC1=C(c2ccc(F)cc2)CCC1=O` gave Shiga inhibitor inactive, Pf growth 48h inactive, Cycloheximide cs inactive, NS1 function inh inactive, SARS PLpro yeast inactive and Pf growth 96h 6.6µM.
`c1ccc(CN2CCC3(CC2)Nc2ccccc2S3)cc1` gave Shiga inhibitor inactive, Pf growth 48h inactive, Cycloheximide cs inactive, NS1 function inh inactive, SARS PLpro yeast inactive and Pf growth 96h inactive.
For COC(=O)C1=C(c2ccc(-c3ccccc3)c(F)c2)C[C@@H]2CC[C@H]1N2C(=O)NCCO the results were Pf growth 48h inconclusive, SARS PLpro yeast inactive and Pf growth 96h inactive.
O=C(CSc1nnc(NCc2ccccc2)s1)c1ccco1 was read as Shiga inhibitor 78.0, Pf growth 48h inactive, Cycloheximide cs inactive, NS1 function inh inactive, SARS PLpro yeast inactive and Pf growth 96h inconclusive.
Screening CCCCNC(=O)CC1N=C2c3ccccc3N=C(SCC(=O)Nc3ccc(OC)cc3)N2C1=O (stereo not drawn) returned Shiga inhibitor inactive, Pf growth 48h inconclusive, Cycloheximide cs inactive, NS1 function inh inactive, SARS PLpro yeast inactive and Pf growth 96h 10µM.
`CC(C)(O)C#Cc1ccc(C(=O)N2CCN(c3ccc(Cl)cc3)CC2)cc1` gave Shiga inhibitor inactive, Pf growth 48h inactive, Cycloheximide cs inactive, SARS PLpro yeast inactive and Pf growth 96h 6.57µM.
Screening Cn1nccc1C(=O)Nc1ccc2c(c1)OCCO2 returned Shiga inhibitor 96, Pf growth 48h inactive, Cycloheximide cs 43, NS1 function inh inactive, SARS PLpro yeast inactive and Pf growth 96h inconclusive.
O=c1c2ccccc2cnn1Cc1n[nH]c(=S)n1-c1ccc(Cl)cc1 was read as Shiga inhibitor 51.9, Pf growth 48h inactive, Cycloheximide cs 72.4, NS1 function inh inactive, SARS PLpro yeast inactive and Pf growth 96h inactive.
Oc1cccc(/C=N/N2CCN(c3ccccn3)CC2)c1 was read as Shiga inhibitor 128, Pf growth 48h inactive, Cycloheximide cs 40, NS1 function inh inactive, SARS PLpro yeast inactive and Pf growth 96h inactive.
`COc1ccc(C)cc1-n1[nH]nnc1=S` gave Shiga inhibitor inactive, Pf growth 48h inactive, Cycloheximide cs inactive, NS1 function inh inactive, SARS PLpro yeast inactive and Pf growth 96h inactive.
`COc1ccc(-c2nnc(-c3ccc(F)cc3)o2)cc1` gave Shiga inhibitor 90, Pf growth 48h inactive, Cycloheximide cs 48, NS1 function inh inactive, SARS PLpro yeast inactive and Pf growth 96h inactive.
For Cc1ccc(NC(=O)CN2CCCN(S(=O)(=O)c3ccc(Br)s3)CC2)cc1 the results were Shiga inhibitor inactive, Pf growth 48h inactive, Cycloheximide cs inactive, NS1 function inh inactive and SARS PLpro yeast inactive.
For Cc1ccc(NC(=O)COC(=O)C2CC3CCCC(C2)C3=O)c([N+](=O)[O-])c1 (stereo not drawn) the results were Pf growth 48h inactive, SARS PLpro yeast inactive and Pf growth 96h inactive.
CCN(c1ccc(C)cc1C)S(=O)(=O)c1nnc(NC(=O)C(C)C)s1 was read as Shiga inhibitor inactive, Pf growth 48h 13.1µM, Cycloheximide cs inactive, NS1 function inh inactive, SARS PLpro yeast inactive and Pf growth 96h inactive.
Screening OC(CCc1cccc(Cl)c1)c1cccs1 (stereo not drawn) returned Shiga inhibitor 44, Cycloheximide cs 35, NS1 function inh inactive, SARS PLpro yeast inactive and Pf growth 96h inactive.
`CC(=O)Nc1ccc(/C=C/c2nc3ccccc3o2)cc1` gave Shiga inhibitor 101, Cycloheximide cs 54, NS1 function inh inactive, SARS PLpro yeast inactive and Pf growth 96h inactive.
Screening CCc1ccccc1NC(=O)COC(=O)c1cccs1 returned Shiga inhibitor inactive, Pf growth 48h inactive, Cycloheximide cs inactive, NS1 function inh inactive, SARS PLpro yeast inactive and Pf growth 96h inactive.
Screening Cc1[nH]n(C(N)=S)c(=O)c1N=Nc1ccc2ccccc2c1 returned Shiga inhibitor 92.5, Pf growth 48h inactive, Cycloheximide cs 45.5, SARS PLpro yeast inactive and Pf growth 96h 4.65µM.
COc1cccc(N2CCN(CC(=O)N3CCN(S(=O)(=O)c4ccc(Cl)cc4)CC3)CC2)c1 was read as Pf growth 48h inconclusive, SARS PLpro yeast inactive and Pf growth 96h inconclusive.
Screening COc1cccc(NC(=O)c2ocnc2C)c1 returned Shiga inhibitor 63, Pf growth 48h inactive, Cycloheximide cs 25, NS1 function inh inactive, SARS PLpro yeast inactive and Pf growth 96h inactive.
Screening COc1ccc(CNC(=O)C2(CC3CC(c4ccccc4)=NO3)CCN(C(=O)C3CCCC3)CC2)cc1 (stereo not drawn) returned Shiga inhibitor inactive, Pf growth 48h inconclusive, Cycloheximide cs inactive, NS1 function inh inactive, SARS PLpro yeast inactive and Pf growth 96h 5.22µM.
`COc1ccc2c(c1)[C@@]13CCC=C[C@H]1[C@@H](C2)NCC3` gave Pf growth 48h 12µM and Pf growth 96h inactive.
`C#Cc1ccc(CN2CCC(Oc3cc(C(=O)NC4CC4)ccc3OC)CC2)cc1` gave Shiga inhibitor inactive, Pf growth 48h 13µM, Cycloheximide cs inactive, NS1 function inh inactive, SARS PLpro yeast inactive and Pf growth 96h inactive.
`Cc1ccc(-c2cc(-c3ccccc3)no2)cc1` gave Pf growth 48h inactive, SARS PLpro yeast inactive and Pf growth 96h inactive.
For CCN(CC)C(=O)CC(c1cc(OC)c(OC)c(OC)c1)c1c(O)cc(OC)cc1OC (stereo not drawn) the results were Shiga inhibitor inactive, Pf growth 48h inconclusive, Cycloheximide cs inactive, NS1 function inh inactive, SARS PLpro yeast inactive and Pf growth 96h inconclusive.
Screening COc1cc(/C=N\n2nnnc2N)ccc1OCc1ccc(F)cc1 returned Shiga inhibitor inactive, Pf growth 48h inactive, Cycloheximide cs inactive, NS1 function inh inactive, SARS PLpro yeast inactive and Pf growth 96h inconclusive.
For NS(=O)(=O)c1ccc(N/N=C/c2ccccc2C(=O)O)c([N+](=O)[O-])c1 the results were Shiga inhibitor inactive, Pf growth 48h inactive, Cycloheximide cs inactive, SARS PLpro yeast inactive and Pf growth 96h inactive.
For CC(=O)ONC(=Nc1ccccc1)c1nonc1N the results were Shiga inhibitor inactive, Pf growth 48h inactive, Cycloheximide cs inactive, NS1 function inh inactive, SARS PLpro yeast inactive and Pf growth 96h inactive.
`O=C(NCCc1ccccc1)C1CC(=O)N(CCc2ccccc2)C1` (stereo not drawn) gave Shiga inhibitor inactive, Pf growth 48h inactive, Cycloheximide cs inactive, NS1 function inh inactive, SARS PLpro yeast inactive and Pf growth 96h inconclusive.
